Consider eight compounds from PubChem BioAssay (NCI).

The panel holds about 83,000 compounds, 20% with a hit somewhere; the sample as a whole holds those more often.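 Plates (96-well) were seeded with cells, treated with compound at one concentration, and incubated for 48 hours before percent growth was determined.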 Values without a mark were called inactive. The source made the active and inactive calls. The calls were made as follows: active = growth percent below 10; inactive = the rest.

Among the test systems are HCT-15 colon; HT29 colon; SNB-75 CNS; SNB-19 CNS; U251 CNS; PC-3 prostate; SK-MEL-5 melanoma; UACC-62 melanoma; LOX IMVI melanoma; SK-MEL-28 melanoma; SK-MEL-2 melanoma; SN12C renal; UO-31 renal; TK-10 renal; ACHN renal; CAKI-1 renal; A498 renal; CCRF-CEM leukemia; MOLT-4 leukemia; EKVX NSCLC.
Assay in all cases: NCI-60 one-dose screen, 48 h (100 = growth as untreated, 0 = no growth, -100 = all killed)
What all share (conditions): 10 µM unless noted

In the case of `CC1=NN2C(=NC3=C(CCC/C3=C\c3ccc(Cl)cc3)C2c2ccc(Cl)cc2)S1` (stereo not given), the growth was 89.3% in the experiment on HCT-15 colon; 48.1% in the experiment on HT29 colon; 100% in the experiment on SNB-75 CNS; 84.3% with SNB-19 CNS; 85.9% in the experiment with U251 CNS; 95.3% with PC-3 prostate. Moreover, the growth was 96.6% in the experiment on SK-MEL-5 melanoma; 83% in the experiment on UACC-62 melanoma; 60.6% in the experiment on LOX IMVI melanoma; 99.3% in the experiment with SK-MEL-28 melanoma; 86.3% with SK-MEL-2 melanoma; 102% in the experiment on SN12C renal. Moreover, the growth in the experiment on UO-31 renal was 86.1%; in the experiment on TK-10 renal, 111%; in the experiment on ACHN renal it was 98.2%; in the experiment with CAKI-1 renal it was 99.9%; in the experiment with A498 renal it was 87.6%; in the experiment on CCRF-CEM leukemia it was 84.7%. Also, the growth with MOLT-4 leukemia is 72.9%.

For `CCCCNC(=O)NS(=O)(=O)c1ccc(N2N=C(c3ccc(C)cc3C)CC2c2ccc(OC)cc2)cc1` (stereo not given), the growth with HCT-15 colon was 47%; in the experiment on HT29 colon, 88%; in the experiment on SNB-75 CNS, 85.4%; with SNB-19 CNS, 81.2%; in the experiment with U251 CNS it was 44.9%; in the experiment on PC-3 prostate it was 50.1%. Besides, the growth with SK-MEL-5 melanoma was 55.6%; in the experiment with UACC-62 melanoma, 60%; in the experiment with LOX IMVI melanoma, 56.2%; in the experiment with SK-MEL-28 melanoma, 44.8%; in the experiment with SK-MEL-2 melanoma, 81.3%; in the experiment with SN12C renal, 75%. Moreover, the growth is 59.7% in the experiment on UO-31 renal; 88.7% in the experiment on TK-10 renal; 64% with ACHN renal; 70.8% in the experiment on CAKI-1 renal; 52.9% in the experiment on A498 renal; 54.3% in the experiment with CCRF-CEM leukemia.

As to `COc1cc(C2CC(c3c(C)[n+]([O-])c4ccccc4[n+]3[O-])=NN2)cc(OC)c1OC` (stereo not given), the growth with HCT-15 colon was 97.3%; in the experiment with HT29 colon, 120%; with SNB-75 CNS it was 99.4%; with SNB-19 CNS, 101%; with U251 CNS, 99.6%; in the experiment with PC-3 prostate, 102%. Further, the growth is 96% with SK-MEL-5 melanoma; 105% with UACC-62 melanoma; 98% in the experiment with LOX IMVI melanoma; 116% with SK-MEL-28 melanoma; 96.4% in the experiment on SK-MEL-2 melanoma; 123% in the experiment on EKVX NSCLC. In addition, the growth in the experiment with SN12C renal was 94.4%; in the experiment with UO-31 renal it was 94.6%; in the experiment on TK-10 renal it was 122%; with ACHN renal, 103%; in the experiment on CAKI-1 renal it was 106%; with CCRF-CEM leukemia, 87.5%. Besides, in the experiment with MOLT-4 leukemia, the growth was 94.4%.

`COc1ccc(OC)c(NC(=O)c2cc(S(=O)(=O)N3CCc4ccccc43)ccc2OC)c1`: the growth in the experiment with HCT-15 colon is 107%; in the experiment on HT29 colon, 76.7%; in the experiment on SNB-75 CNS, 85.1%; with SNB-19 CNS it was 75.9%; with U251 CNS it was 92.1%; in the experiment on PC-3 prostate it was 88.5%. The growth in the experiment on SK-MEL-5 melanoma is 67.6%; with UACC-62 melanoma, 79.2%; with LOX IMVI melanoma, 94.7%; in the experiment on SK-MEL-28 melanoma, 131%; with SK-MEL-2 melanoma, 36.4%; in the experiment with EKVX NSCLC, 94.9%. For the same compound, the growth in the experiment with SN12C renal is 95%; in the experiment on UO-31 renal, 42.2%; in the experiment with TK-10 renal, 91.9%; in the experiment on ACHN renal, 93.3%; with CAKI-1 renal, 107%; in the experiment on CCRF-CEM leukemia it was 107%. In the experiment with MOLT-4 leukemia, the growth is 106%.

Consider `CC(=O)OC[Si](C)(C)c1ccccc1`, for which the growth in the experiment on HCT-15 colon was 99.7%; in the experiment with HT29 colon it was 105%; with SNB-75 CNS it was 89.8%; in the experiment with SNB-19 CNS, 102%; with U251 CNS, 93.7%; in the experiment on PC-3 prostate, 95.8%. For the same compound, the growth in the experiment with SK-MEL-5 melanoma is 97.3%; in the experiment with UACC-62 melanoma, 102%; in the experiment on LOX IMVI melanoma, 103%; in the experiment on SK-MEL-28 melanoma, 98.2%; in the experiment with SK-MEL-2 melanoma it was 126%; in the experiment with SN12C renal, 99.6%. For the same compound, the growth in the experiment on UO-31 renal was 94.9%; in the experiment on TK-10 renal, 107%; in the experiment with ACHN renal it was 106%; in the experiment on CAKI-1 renal, 92.1%; in the experiment with A498 renal it was 103%; in the experiment with CCRF-CEM leukemia, 108%. Also, the growth in the experiment with MOLT-4 leukemia is 112%.

Regarding `C[N+](C)(C)c1ccc(CC2c3ccccc3-c3ccccc32)cc1`, the growth in the experiment with HCT-15 colon was 98.1%; with HT29 colon, 65.9%; in the experiment on SNB-75 CNS it was -3.78% (active); with SNB-19 CNS it was 23.2%; in the experiment on U251 CNS it was 19.3%; in the experiment on PC-3 prostate it was 56.1%. The growth is 77.1% with SK-MEL-5 melanoma; 81.5% in the experiment with UACC-62 melanoma; 86.3% in the experiment with LOX IMVI melanoma; 81.3% with SK-MEL-28 melanoma; 81.5% in the experiment with SK-MEL-2 melanoma; 71.2% in the experiment on EKVX NSCLC. Also, the growth in the experiment with SN12C renal is 21.3%; in the experiment on UO-31 renal, 90.9%; with TK-10 renal, 93.3%; with ACHN renal it was 99.9%; with CAKI-1 renal, 86.8%; in the experiment on MOLT-4 leukemia, 76.4%.

Regarding `CC(C)(C)c1cn2cccc(C(=O)N3CCN(CC(=O)Nc4ccc(Cl)cc4C(=O)c4ccccc4Cl)CC3)c2n1`, the growth was 47.5% in the experiment with HCT-15 colon; 22.2% with HT29 colon; 78.4% with SNB-75 CNS; 73.2% with SNB-19 CNS; 43.4% in the experiment on U251 CNS; 17.6% in the experiment with PC-3 prostate. Also, the growth in the experiment on SK-MEL-5 melanoma is 12.5%; in the experiment on UACC-62 melanoma, 57.6%; in the experiment on LOX IMVI melanoma it was 63.5%; in the experiment with SK-MEL-28 melanoma, 89.8%; in the experiment on SK-MEL-2 melanoma, 65.4%; in the experiment on EKVX NSCLC it was 40.8%. In addition, the growth is 72.6% in the experiment on SN12C renal; 47% in the experiment on UO-31 renal; 69% with TK-10 renal; 44.8% in the experiment on ACHN renal; 67.5% in the experiment on CAKI-1 renal; 27.9% in the experiment on CCRF-CEM leukemia. Moreover, the growth in the experiment with MOLT-4 leukemia is 16.4%.

As for `C/C(=N\NC(=O)CC#N)c1cc2cc(Cl)ccc2o1`, the growth in the experiment with HCT-15 colon was 94.7%; with HT29 colon it was 97.2%; in the experiment with SNB-75 CNS it was 91%; in the experiment on SNB-19 CNS, 77.9%; in the experiment with U251 CNS, 89.3%; in the experiment on PC-3 prostate, 92.4%. The growth in the experiment with SK-MEL-5 melanoma was 84.2%; in the experiment with UACC-62 melanoma, 91%; in the experiment with LOX IMVI melanoma, 103%; with SK-MEL-28 melanoma, 110%; in the experiment on SK-MEL-2 melanoma, 96.4%; with EKVX NSCLC, 33.6%. The growth with SN12C renal is 93.1%; in the experiment on UO-31 renal it was 108%; with TK-10 renal, 114%; with ACHN renal it was 96.1%; in the experiment on CAKI-1 renal, 89.2%; with CCRF-CEM leukemia, 70.2%. In addition, the growth in the experiment with MOLT-4 leukemia was 87.4%.
